Reference: PubChem BioAssay (NCATS)
Where “and” joins values, the source holds several entries; their conditions need not be identical. Equal values may be shown once. Results filed as inconclusive are left out. Calls of active or inactive are those of the source. Unless noted, the call rests on the fitted dose curve; in most records, active means well fitted curve in either direction with a large enough effect (not every such curve was filed as active); inconclusive means small, poorly fitted or top-dose-only effect, or another doubt; inactive means flat fitted curve, though single readings scatter.

What was measured:
[1] = AP1 Signaling Pathway (AID 357); further: on the % scale 0 is the no-effect control and ±100 the full control effect
How it was run: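 Titration-series screen for positive or negative modulators of EC50 EGF-induced signaling in ME-180 cells carrying an AP-1-driven beta-lactamase reporter. After 5 hours at 37 degrees Celsius, CCF4 460nm/530nm emission ratio gave %Activity; AC50 values derived.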

[2] = target: Cytochrome P450 1A2 (Homo sapiens) (UniProt P05177); experiment: p450-cyp1a2 (AID 410; calls by dose curve; further: potency means the concentration at half of the fitted maximal effect;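 on activity change, negative = inhibition: -100% = full effect of reference inhibitor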)
Cytochrome P450 1A2 (Homo sapiens), sequence (P05177 whole entry, looked up): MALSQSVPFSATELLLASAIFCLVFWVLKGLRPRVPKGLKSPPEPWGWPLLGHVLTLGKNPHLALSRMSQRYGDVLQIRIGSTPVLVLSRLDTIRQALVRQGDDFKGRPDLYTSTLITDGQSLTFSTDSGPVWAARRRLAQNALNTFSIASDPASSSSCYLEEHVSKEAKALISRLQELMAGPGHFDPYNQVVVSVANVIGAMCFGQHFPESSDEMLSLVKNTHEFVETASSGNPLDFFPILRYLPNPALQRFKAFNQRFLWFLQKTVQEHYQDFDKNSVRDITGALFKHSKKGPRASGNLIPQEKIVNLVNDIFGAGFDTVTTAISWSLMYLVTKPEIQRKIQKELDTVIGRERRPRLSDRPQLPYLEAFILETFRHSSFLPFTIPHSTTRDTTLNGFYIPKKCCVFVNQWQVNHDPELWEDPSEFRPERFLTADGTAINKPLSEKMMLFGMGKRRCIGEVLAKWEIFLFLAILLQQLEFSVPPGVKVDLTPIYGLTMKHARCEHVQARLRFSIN
How it was run: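 Luminescent demethylation readout: Luciferin-ME (100uM, equal to Km) turned over by 20nM CYP1A2 for 60 min at room temperature after NADPH regeneration addition, following 10 min compound preincubation. Normalization used 57 uM furafylline as full inhibition.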

[3] = Stat Signaling Pathway (AID 446);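 further: ME-180 cervical cancer cells given 40 pM IL-6 alongside compound; SIE-controlled beta-lactamase reporter measured as 460/530 nm FRET emission ratio; on the % scale 0 is the no-effect control and ±100 the full control effect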
How it was run: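 Normalization used AC90 stimulation (300 pM IL-6) and AC90 inhibition (125 nM pan-JAK inhibitor at 40 pM IL-6). The underlying signal is SIE-driven beta-lactamase in ME-180 cells after 5 h IL-6 exposure with compound.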

[4] = target: Glucocorticoid receptor (Homo sapiens) (UniProt P04150); experiment: GR-GFP Redistribution (AID 450;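 active means compounds whose dose series gives a full or clear partial fitted curve of increased nuclear translocation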; further: potency means the concentration at half of the fitted maximal effect); details: U2OS GR-GFP nuclear translocation, laser cytometry, 2 h
Glucocorticoid receptor (Homo sapiens), sequence (P04150 whole entry, looked up, the tested form may be a part): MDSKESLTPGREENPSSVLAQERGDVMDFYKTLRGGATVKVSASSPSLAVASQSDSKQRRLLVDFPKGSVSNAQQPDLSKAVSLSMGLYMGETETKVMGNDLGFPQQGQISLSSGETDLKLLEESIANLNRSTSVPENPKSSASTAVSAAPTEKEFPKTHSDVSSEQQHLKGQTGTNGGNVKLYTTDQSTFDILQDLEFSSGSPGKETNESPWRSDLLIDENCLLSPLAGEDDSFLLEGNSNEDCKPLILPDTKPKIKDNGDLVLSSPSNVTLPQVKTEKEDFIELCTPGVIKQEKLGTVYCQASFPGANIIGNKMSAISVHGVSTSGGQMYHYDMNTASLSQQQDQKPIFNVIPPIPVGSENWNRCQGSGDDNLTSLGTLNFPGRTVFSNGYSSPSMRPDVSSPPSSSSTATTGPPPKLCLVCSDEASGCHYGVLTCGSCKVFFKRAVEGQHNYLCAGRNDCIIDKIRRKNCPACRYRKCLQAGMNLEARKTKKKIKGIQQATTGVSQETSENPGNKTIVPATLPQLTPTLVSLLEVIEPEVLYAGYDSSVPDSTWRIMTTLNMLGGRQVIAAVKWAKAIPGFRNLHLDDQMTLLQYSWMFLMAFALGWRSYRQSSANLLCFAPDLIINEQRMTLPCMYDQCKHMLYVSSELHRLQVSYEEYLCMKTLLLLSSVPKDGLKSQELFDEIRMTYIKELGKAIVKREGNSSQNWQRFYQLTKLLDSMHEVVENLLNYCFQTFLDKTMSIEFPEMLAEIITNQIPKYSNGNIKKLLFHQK

[5] = target: Glucocorticoid receptor (Homo sapiens) (UniProt P04150); experiment: GR-EFC Redistribution (AID 451; calls by dose curve; further: potency means the concentration at half of the fitted maximal effect); details: CHO-K1 GR-EFC translocation, beta-gal luminescence, 2 h
How it was run: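 Translocation of GR-ED fusion to nuclear EA restores b-gal, read by luminescence after 1 h room-temperature detection. Engineered CHO-K1 biosensor cells, 1,000/well, exposed 2 h at 37 C to titrations up to 46 uM final.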

[6] = target: Mitogen-activated protein kinase 10 (Mus musculus) (UniProt Q61831); experiment: JNK3 AlphaScreen Assay (AID 530);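 further: kinase came from lysate of stimulated human HepG2 cells; signal reports phosphorylation of biotinylated GST-cJun 1-79 at Ser73 with 10 µM ATP; on the % scale 0 is the no-effect control and ±100 the full control effect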
How it was run: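 qHTS titrations with 15 min compound pre-incubation before adding ATP (10 uM final). Read-out: AlphaScreen of Ser73-phosphorylated biotin-GST-cJun using HepG2 lysate JNK3 activated by IL-1β and TNFα.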

[7] = target: 3',5'-cyclic-AMP phosphodiesterase 4B (Homo sapiens) (UniProt Q07343); experiment: qHTS Assay for Inhibitors of PDE-IV (AID 607; active means well fitted activation curve with a large enough effect in the main read-out, with a control signal flat, not every such curve was filed as active; further: % of control where 0% means no effect)
3',5'-cyclic-AMP phosphodiesterase 4B (Homo sapiens), sequence (Q07343 whole entry, looked up): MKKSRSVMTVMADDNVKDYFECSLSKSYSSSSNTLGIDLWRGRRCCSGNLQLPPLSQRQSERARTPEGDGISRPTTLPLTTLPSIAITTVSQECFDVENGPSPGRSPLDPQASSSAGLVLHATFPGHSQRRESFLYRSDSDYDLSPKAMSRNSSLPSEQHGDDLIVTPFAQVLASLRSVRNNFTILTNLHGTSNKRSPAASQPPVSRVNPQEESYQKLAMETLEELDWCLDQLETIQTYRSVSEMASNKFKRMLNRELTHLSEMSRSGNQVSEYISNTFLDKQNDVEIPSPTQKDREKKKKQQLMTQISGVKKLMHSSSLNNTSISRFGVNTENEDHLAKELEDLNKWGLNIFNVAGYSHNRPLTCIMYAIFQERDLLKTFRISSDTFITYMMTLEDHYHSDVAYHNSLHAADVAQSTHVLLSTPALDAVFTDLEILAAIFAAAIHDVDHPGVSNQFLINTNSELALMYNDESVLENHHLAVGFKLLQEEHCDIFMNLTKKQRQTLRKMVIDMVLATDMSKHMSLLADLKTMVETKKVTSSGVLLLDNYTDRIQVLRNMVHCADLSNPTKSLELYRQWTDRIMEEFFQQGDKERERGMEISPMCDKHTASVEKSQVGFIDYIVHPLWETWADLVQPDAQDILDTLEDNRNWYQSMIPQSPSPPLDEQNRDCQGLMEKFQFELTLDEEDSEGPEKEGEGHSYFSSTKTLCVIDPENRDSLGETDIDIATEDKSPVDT
How it was run: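 HEK293 ACTOne cells with CNG channel (1000/well), endogenous PDE4; membrane potential dye, compounds up to 22.9 uM final. Fluorescence Ex 535/Em 590; RO 20-1724 (100 uM final) as reference.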

[8] = qHTS Assay for Lipid Storage Modulators (AID 1519; calls by dose curve); details: Drosophila S3 cells, BODIPY lipid droplet/cell ratio, laser cytometry, cells loaded with oleic acid; for activity change, negative = inhibition: at 25.7 µM (top of the series)
How it was run: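 Cells seeded at 5,000 per well were treated with compounds over a concentration series and loaded with oleic acid (400 uM, as added). Lipid droplet fluorescence (488 nm excitation, 500-530 nm channel) was read by laser-scanning cytometry and normalized to 20 uM Triacsin C.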

[9] = target: ATP-dependent 6-phosphofructokinase (Trypanosoma brucei brucei) (UniProt O15648); experiment: qHTS Assay to Find Inhibitors of T. brucei phosphofructokinase: hit validation (AID 492961; active means well fitted curve in the direction sought with a large enough effect; an effect the other way counts as inactive or inconclusive;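 further: luminescence reports ADP formed as PFK phosphorylates fructose-6-phosphate with ATP; on the % scale 0 is the no-effect control and ±100 the full control effect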)
ATP-dependent 6-phosphofructokinase (Trypanosoma brucei brucei), sequence (O15648 whole entry, looked up): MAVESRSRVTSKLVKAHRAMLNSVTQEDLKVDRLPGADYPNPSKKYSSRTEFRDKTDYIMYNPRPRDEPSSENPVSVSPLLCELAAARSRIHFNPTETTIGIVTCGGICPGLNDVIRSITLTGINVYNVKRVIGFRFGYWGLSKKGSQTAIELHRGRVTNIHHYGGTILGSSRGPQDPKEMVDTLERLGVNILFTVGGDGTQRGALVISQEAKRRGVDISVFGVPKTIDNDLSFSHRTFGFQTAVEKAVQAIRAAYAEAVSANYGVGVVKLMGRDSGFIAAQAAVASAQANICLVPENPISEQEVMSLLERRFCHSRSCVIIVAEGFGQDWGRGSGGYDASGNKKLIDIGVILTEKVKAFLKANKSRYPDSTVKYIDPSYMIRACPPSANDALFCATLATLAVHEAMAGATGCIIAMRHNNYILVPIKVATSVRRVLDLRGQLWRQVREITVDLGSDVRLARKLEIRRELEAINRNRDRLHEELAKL
How it was run: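 ADP-Glo luminescence read-out of ADP formed by 1.25 nM PFK from 0.1 mM ATP and 0.5 mM F6P (TEA pH 8.0, 45 min, RT). Compounds titrated; activity normalized to no-enzyme and full-enzyme controls.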

[10] = target: Ubiquitin carboxyl-terminal hydrolase 1 (Homo sapiens) (UniProt O94782); experiment: Inhibitors of USP1/UAF1: Pilot qHTS (AID 504865; active means well fitted curve in the direction sought with a large enough effect; an effect the other way counts as inactive or inconclusive;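 further: rhodamine fluorescence freed from ubiquitin-rhodamine substrate followed over time; top concentration of the series differs between compounds; on the % scale 0 is the no-effect control and ±100 the full control effect; nearly all actives have a fitted effect of over 35% in size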)
Ubiquitin carboxyl-terminal hydrolase 1 (Homo sapiens), sequence (O94782 whole entry, looked up): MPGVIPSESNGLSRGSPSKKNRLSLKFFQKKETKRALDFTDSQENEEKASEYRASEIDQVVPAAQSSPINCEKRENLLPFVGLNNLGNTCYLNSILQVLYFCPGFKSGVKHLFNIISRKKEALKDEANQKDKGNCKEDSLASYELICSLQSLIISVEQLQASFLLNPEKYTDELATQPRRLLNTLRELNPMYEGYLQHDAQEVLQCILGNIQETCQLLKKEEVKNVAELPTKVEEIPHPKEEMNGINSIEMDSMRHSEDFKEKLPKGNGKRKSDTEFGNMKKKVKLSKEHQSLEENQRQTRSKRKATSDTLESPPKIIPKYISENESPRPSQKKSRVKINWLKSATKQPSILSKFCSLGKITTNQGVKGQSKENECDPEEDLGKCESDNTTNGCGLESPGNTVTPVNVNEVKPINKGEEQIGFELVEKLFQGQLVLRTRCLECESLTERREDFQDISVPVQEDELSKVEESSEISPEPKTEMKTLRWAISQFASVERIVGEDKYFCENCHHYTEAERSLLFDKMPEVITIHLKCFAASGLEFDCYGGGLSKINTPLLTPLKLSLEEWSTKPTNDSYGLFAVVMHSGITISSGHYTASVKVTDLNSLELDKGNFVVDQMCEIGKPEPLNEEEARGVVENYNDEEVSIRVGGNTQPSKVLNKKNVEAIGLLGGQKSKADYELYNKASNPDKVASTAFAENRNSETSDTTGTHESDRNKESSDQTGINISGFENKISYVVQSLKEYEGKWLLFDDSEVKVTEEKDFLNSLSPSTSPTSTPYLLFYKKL
How it was run: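 1nM USP1/UAF1 + cpd, 15 min RT; start w/ Ub-Rho 150nM final; kinetic FL 480/540 nm, 6 reads q60 s. Buffer 50mM HEPES pH 7.8, 0.5mM EDTA, 1mM TCEP, 0.01% Tween-20, 0.1 mg/ml BSA.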

[11] = target: Luciferin 4-monooxygenase (Photinus pyralis) (UniProt P08659); experiment: Biochemical firefly luciferase enzyme assay for NPC (AID 624030; active means well fitted curve in the direction sought with a large enough effect; an effect the other way counts as inactive or inconclusive;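 further: purified P. pyralis luciferase at 10 nM with luciferin and ATP substrate; 0% = DMSO and -100% = full luciferase inhibition by PTC124 control; nearly all actives have a fitted effect of over 70% in size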)
Luciferin 4-monooxygenase (Photinus pyralis), sequence (P08659 whole entry, looked up): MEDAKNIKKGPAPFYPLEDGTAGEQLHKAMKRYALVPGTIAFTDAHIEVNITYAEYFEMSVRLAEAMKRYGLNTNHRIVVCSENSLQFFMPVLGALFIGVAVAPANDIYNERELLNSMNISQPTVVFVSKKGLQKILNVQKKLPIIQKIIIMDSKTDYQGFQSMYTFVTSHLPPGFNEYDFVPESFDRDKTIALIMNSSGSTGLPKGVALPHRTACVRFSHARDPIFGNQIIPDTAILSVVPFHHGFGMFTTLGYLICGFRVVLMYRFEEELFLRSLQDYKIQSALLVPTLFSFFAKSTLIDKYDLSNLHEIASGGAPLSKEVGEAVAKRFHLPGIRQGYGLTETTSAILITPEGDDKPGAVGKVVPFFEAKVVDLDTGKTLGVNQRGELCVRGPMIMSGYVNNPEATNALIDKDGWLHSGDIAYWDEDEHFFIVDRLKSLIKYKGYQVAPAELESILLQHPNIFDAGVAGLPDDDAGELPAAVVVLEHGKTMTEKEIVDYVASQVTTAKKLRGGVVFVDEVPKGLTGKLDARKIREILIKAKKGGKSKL
How it was run: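 Direct inhibition of firefly luciferase enzyme (10 nM final, 50 mM Tris Acetate) assessed by luminescence within 5 minutes. Percent activity scaled between DMSO and PTC124 positive control, with concentration-effect curves classified by fit quality and response.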

[12] = qHTS profiling for inhibitors of Plasmodium falciparum proliferation (AID 504749; active means well fitted curve in the direction sought with a large enough effect; an effect the other way counts as inactive or inconclusive;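 further: 0% = DMSO vehicle and full inhibition = artemisinin control; nearly all actives have a fitted effect of over 60% in size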); details: P. falciparum in erythrocytes, SYBR Green DNA, 72 h, at 12.8 µM (top of the series)
How it was run: (§1)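 SYBR Green fluorescence of parasite DNA, read after lysis and overnight dark incubation, measured growth over 72 h in erythrocyte culture at 0.3% parasitemia and 2.5% hematocrit. Data normalised to DMSO and 0.29 uM artemisinin, with plate-drift correction.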

C2A = experiment: as above; details: P. falciparum in erythrocytes, SYBR Green DNA, 72 h; series mostly up to 28.7 µM
How it was run: as §1

CP192 = experiment: as above; details: P. falciparum in erythrocytes, SYBR Green DNA, 72 h; series mostly up to 28.7 µM
How it was run: as §1

CP211 = experiment: as above; details: P. falciparum in erythrocytes, SYBR Green DNA, 72 h; series mostly up to 28.7 µM
How it was run: as §1

CP266 = experiment: as above; details: P. falciparum in erythrocytes, SYBR Green DNA, 72 h; series mostly up to 12.8 µM
How it was run: as §1

CP315 = experiment: as above; details: P. falciparum in erythrocytes, SYBR Green DNA, 72 h; series mostly up to 28.7 µM
How it was run: as §1

CP329 = experiment: as above; details: P. falciparum in erythrocytes, SYBR Green DNA, 72 h; series mostly up to 28.7 µM
How it was run: as §1

FAB9 = experiment: as above; details: P. falciparum in erythrocytes, SYBR Green DNA, 72 h; series mostly up to 28.7 µM
How it was run: as §1

[13] = NFAT Signaling Pathway (AID 444); details: Jurkat NFAT-bla M1, carbachol, beta-lactamase ratio, 5 h; at 17.2 µM (top of the series)
How it was run: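 Read-out: CCF4 FRET ratio (460 nm/530 nm) after 1 h RT dye loading, used for %activity and AC50 from titration series. Cells: Jurkat NFAT-β-lactamase/M1 line, treated with compound plus 1 uM carbachol for 5 h, 37 °C.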

[14] = measured here: cell count channel max response
[15] = measured here: lipid channel max response

C[C@H](N)[C@@H](O)c1ccccc1
20.5%: max response [8, 15]
17%: max response [8, 14]
inactive: outcome [1] | Potency [2] | outcome [3] | Potency [4] > 20.6 µM | Potency [5] > 20.6 µM | outcome [6] | Potency [7] | activity change, negative = inhibition [8] 1.99% | Potency [9] | Potency [10] | Potency [11] | activity, negative = inhibition ([12]; parasite line A) -2.43% | activity, negative = inhibition ([12]; parasite line B) 9.04% | Potency (C2A) | Potency (CP192) | Potency (CP211) | Potency (CP266) | Potency (CP315) | Potency (CP329) | Potency (FAB9)

CN1Cc2c(ccc3c2OCO3)[C@@H]2[C@@H](O)Cc3cc4c(cc3[C@@H]21)OCO4
0.16%: max response [8, 14]
inactive: outcome [1] | outcome [3] | Potency [4] > 20.6 µM and > 46 µM | Potency [5] > 20.6 µM and > 46 µM | outcome [6] | Potency [7] | activity change, negative = inhibition [8] 0.247% | Potency [10]
-1.15%: max response [8, 15]
active: Potency [2] 2.51 µM and 794 nM

CCN[C@]1(c2cccs2)CCCCC1=O
inactive: outcome [1] | activity change, negative = inhibition [13] -19.9% | outcome [3] | Potency [4] > 20.6 µM | Potency [5] > 20.6 µM | outcome [6] | activity change, negative = inhibition [8] 0.601% | Potency [9] | Potency [11] | activity, negative = inhibition ([12]; parasite line A) -1.5% | activity, negative = inhibition ([12]; parasite line B) -1.41% | Potency (C2A) | Potency (CP192) | Potency (CP211) | Potency (CP266) | Potency (CP315) | Potency (CP329) | Potency (FAB9)
-12.8%: max response [8, 15]
-13.4%: max response [8, 14]

C[C@]12CC[C@H](O)C[C@@H]1CC[C@H]1[C@H]2CC[C@]2(C)C(=O)CC[C@@H]12
-9.77% and -5.73% and -17.9%: max response [8, 14]
-12.1% and -8.44% and -22.6%: max response [8, 15]
inactive: outcome [1] | Potency [2] | outcome [3] | Potency [4] > 46 µM and > 20.6 µM | Potency [5] > 46 µM and > 20.6 µM | outcome [6] | Potency [7] | activity change, negative = inhibition [8] -2.44% and -2.6% and -5.42% | Potency [10]

CN1CCc2cc3c(cc2[C@@H]1[C@@H]1OC(=O)c2c1ccc1c2OCO1)OCO3
active: Potency [2] 15.8 µM
inactive: outcome [1] | Potency [4] > 46 µM and > 20.6 µM | Potency [5] > 46 µM and > 20.6 µM | outcome [6] | Potency [7] | activity change, negative = inhibition [8] -1.13% | Potency [10]
-3.68%: max response [8, 14]
-5.44%: max response [8, 15]

CN1[C@@H](C[C@@H](O)c2ccccc2)CCC[C@@H]1C[C@H](O)c1ccccc1
3.31%: max response [8, 14]
inactive: outcome [1] | outcome [3] | Potency [4] > 20.6 µM | Potency [5] > 20.6 µM | outcome [6] | Potency [7] | activity change, negative = inhibition [8] -1.73%
active: Potency [2] 5.01 µM
0.966%: max response [8, 15]
